# Luc counter: Counterscreen for Luciferase (Kinase-Glo TM) Inhibition. Luciferin 4-monooxygenase (Photuris pensylvanica), Q27757. Kinase-Glo luciferase, ATP luminescence, 8 min. Potency, µM (titrated, usually from 38.3 µM), inactives show top-dose activity change, negative = inhibition, most hits filed as inhibitors. 200,000 compounds, 0.28% hits; note: % is set by controls: 0 for no effect and ±100 for the full control effect; nearly all actives have a fitted effect of over 60% in size
#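 Compound is pinned into ATP-containing buffer (10 uM ATP, imidazole pH 7.2, 7 mM MgCl2). Kinase-Glo luciferase reagent is then added. Light output is recorded following an 8-min room-temperature incubation.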
# FLuc modulator: qHTS profiling assay for firefly luciferase inhibitor/activator using purifed enzyme and Km concentrations of substrates (counterscreen for miR-21 project); Luciferin 4-monooxygenase (Photinus pyralis), P08659; purified FLuc, Km substrates, luminescence inhibition; Potency, µM (titrated, usually from 57.5 µM), for inactives: at the top dose activity change, negative = inhibition, most hits filed as inhibitors; 360,000 compounds, 6.9% hits; AID 588342, 2011;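 note: plate controls were vehicle for no effect and reference inhibitor for full effect; nearly all actives have a fitted effect of over 55% in size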
# Target sequence (P08659 whole entry, looked up): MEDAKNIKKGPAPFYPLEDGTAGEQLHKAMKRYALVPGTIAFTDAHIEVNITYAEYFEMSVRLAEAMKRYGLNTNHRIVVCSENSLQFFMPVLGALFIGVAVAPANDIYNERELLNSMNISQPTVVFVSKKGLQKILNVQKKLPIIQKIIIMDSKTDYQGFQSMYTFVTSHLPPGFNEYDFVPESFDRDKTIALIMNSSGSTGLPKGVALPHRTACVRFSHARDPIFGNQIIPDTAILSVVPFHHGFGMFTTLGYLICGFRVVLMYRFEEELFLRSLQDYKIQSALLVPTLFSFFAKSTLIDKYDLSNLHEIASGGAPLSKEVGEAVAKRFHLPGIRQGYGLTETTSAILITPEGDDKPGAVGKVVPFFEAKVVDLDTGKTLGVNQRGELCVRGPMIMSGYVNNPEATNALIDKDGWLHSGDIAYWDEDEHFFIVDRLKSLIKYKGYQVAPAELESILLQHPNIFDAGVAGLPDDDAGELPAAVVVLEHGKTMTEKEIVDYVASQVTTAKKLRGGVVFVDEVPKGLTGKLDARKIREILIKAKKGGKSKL
#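 Biochemical qHTS of compounds, final roughly 60 µM downward over six points, against 10 nM purified firefly luciferase using Km concentrations of substrates (10 uM D-luciferin, 10 uM ATP) in Tris acetate pH 7.5 buffer; luminescence output.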
# NPC1 prom act: qHTS Assay for NPC1 Promoter Activators; Potency, µM (highest dose often 9.22 µM), inactives show top-dose activation, hits mostly activators; 320,000 compounds, 2.4% hits; AID 485313, 2010; Huh7 NPC1 promoter luciferase reporter, 24 h; note: % of control where 0% means no effect; nearly all actives have a fitted effect of over 60% in size
#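 Compounds in DMSO were transferred onto Huh7 NPC1-luciferase reporter cells pre-incubated 2 h; after 24 h at 37 °C, Amplite reagent was dispensed and luminescence recorded 10 min later.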
# SMN2 splice enh: qHTS Assay for Enhancers of SMN2 Splice Variant Expression | Potency, µM (doses to about 46.1 µM), for inactives: at the top dose activity change, positive = activation, actives largely listed as activators | AID 1458, 2008 | HEK293 SMN2-luciferase splicing reporter, luminescence, 30-36 h | 210,000 compounds, 2.8% hits; note: % of control where 0% means no effect; nearly all actives have a fitted effect of over 55% in size
#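 HEK293 cells carry an SMN2 minigene-luciferase reporter in which exon 7 inclusion puts luciferase in frame. Cells were seeded at 2000 cells/well, attached for 10-12 hours, then exposed to compounds for 30-36 hours at 37C before ONE-Glo luminescence.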
# ELG1 genotoxic: qHTS screen for small molecules that induce genotoxicity in human embryonic kidney (HEK293T) cells expressing luciferase-tagged ELG1 | HEK293T ELG1-luciferase reporter, luminescence, 16 h | Potency, µM (top dose mostly 46 µM), inactives show top-dose activity change, positive = activation, most hits filed as activators | 330,000 compounds, 1.3% hits | AID 504466, 2011; note: % of control where 0% means no effect; nearly all actives have a fitted effect of over 60% in size
#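 Quantitative HTS format in 1536-well plates. HEK293T ELG1-luciferase reporter cells receive test compound and are incubated 16 hr at 37 °C, 5% CO2; ONE-Glo added, 30 min room temperature, then luminescence read.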
# Rab9 prom act: qHTS Assay for Rab9 Promoter Activators | Huh7 Rab9 promoter-luciferase reporter, luminescence, 24 h | Potency, µM (series often up to 9.22 µM), without a hit: at the top dose activation, negative = inhibition, actives largely listed as activators | AID 485297, 2010 | 320,000 compounds, 2.8% hits; note: % of control where 0% means no effect; nearly all actives have a fitted effect of over 60% in size
#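 Huh7 cells stably carrying Rab9 promoter–luciferase reporter, plated 1500 cells/well, compound added after 2 h and incubated 24 h at 37 °C; luciferase luminescence then read after 10 min with detection reagent.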
# * hit, by the source's call; ? = inconclusive; / = no result shown; [ ] = remark or other dose. Most compounds without a hit are left out; they make up all but 7.3% or so of the library. Calls come from the whole dose curve; as a rule, active = well fitted curve in the direction sought with a large enough effect; inconclusive = small, poorly fitted or top-dose-only effect, or another doubt; inactive = no such curve, though single readings can be large; an effect the other way counts as inactive or inconclusive. Potency is the fitted concentration of half-maximal effect.
SMILES,Luc counter,FLuc modulator,NPC1 prom act,SMN2 splice enh,ELG1 genotoxic,Rab9 prom act
CCOc1ccc(N(CC(=O)Nc2ccc(C)cc2)S(C)(=O)=O)cc1,/,15µM*,3.5µM*,/,?,0.89µM*
CCCCNc1nc2ccccc2[nH]1,-6%,-17%,2%,23%,0%,-10%
CCOC(=O)c1c(S(=O)(=O)N2CCCC(C(=O)Nc3cccc(C#N)c3)C2)c(C)n(C)c1C (centres undefined),/,-10%,/,/,/,/
COc1cccc(NC(=O)c2ccc(-c3nc(COc4ccccc4)c(C)o3)cc2)c1,/,0%,/,/,/,/
CCc1ccc(C(=O)c2cn(CC(=O)Nc3ccc4c(c3)OCCO4)c3ccc(CC)cc3c2=O)cc1,/,0%,/,-3%,/,/
Cc1ccc(NC(=O)c2ccc(OCC3CCCO3)cc2)nc1 (centres undefined),/,4.8µM*,1.8µM*,/,?,1µM*
Cc1ccc(NC(=O)C2COc3ccccc3O2)cc1C (centres undefined),/,19µM*,2.5µM*,/,?,?
Cc1ccc(C(=O)Nc2ccc(N3CCOCC3)cc2)cc1,/,12µM*,2.8µM*,/,21µM*,4µM*
O=C(Nc1ccc2c(c1)C(=O)N(CC1CCCO1)C2=O)c1cccc(Br)c1 (centres undefined),-2%,11µM*,0%,-17%,-4%,11%
O=C(/C=C/c1ccco1)Nc1ccc2c(c1)OCO2,-19%,6µM*,1.8µM*,10µM*,?,0.79µM*
C=CC[C@@](C(C)=O)(C(=O)OC)C(NC(=O)OC(C)(C)C)c1ccccc1 (some centres undefined),0%,/,/,15%,/,/
CCOC(=O)c1ccccc1NC(=O)CSc1ccc(-c2sc(-c3ccccc3)nc2C)nn1,/,-7%,/,/,/,/
CCOC(=O)C1CCN(Cc2nnnn2CCc2ccccc2)CC1,-4%,?,4µM*,/,?,1.6µM*
O=C(NC(=S)Nc1ccc(CN2CCOCC2)cc1)c1ccc(-c2cccc(Cl)c2)o1,/,?,-3%,/,-16%,-15%
COc1ccc(C2(CNC(=O)C(=O)Nc3ccc(F)cc3)CCCC2)cc1OC,/,-8%,/,-4%,/,/
CCc1ccc2oc(C(=O)N(Cc3cccc(Cl)c3)Cc3ccco3)c(C)c2c1,/,0%,/,-11%,/,/
Nc1ccc(C(=O)N/N=C/c2cn(Cc3ccccc3F)c3ccccc23)cc1,/,24µM*,0%,/,-5%,-1%
CC1CC1c1ccc(/C=C(\C#N)C(=O)Nc2ccccc2Cl)o1 (centres undefined),-1%,19µM*,16%,?,18%,22%
NNc1nc2c(-c3ccc(F)cc3)nnn2c2ccccc12,?,4.8µM*,4µM*,5µM*,?,2.8µM*
CCc1ccc(C(=O)c2cn(CC(=O)Nc3ccc(OC)c(Cl)c3)c3nc(C)ccc3c2=O)cc1,/,-5%,/,/,/,/
COC(=O)COc1ccc2c(c1)O/C(=C\c1ccco1)C2=O,/,3.4µM*,1%,/,0%,13%
C=CCn1cccc(C(=O)Nc2cc(OC)cc(OC)c2)c1=O,-4%,?,5%,19%,5%,26%
COc1ccc(-n2nc(C(=O)NCC(=O)N3CCC(C(N)=O)CC3)c3ccccc3c2=O)cc1,/,11µM*,9%,/,?,8%
Nc1ccc(N=Nc2ccccc2)c(N)c1,/,/,/,28µM*,/,/
Clc1ccccc1OCc1nn2c(-c3ccncc3)nnc2s1,-3%,1%,0%,-12%,-3%,-2%
SMILES,Luc counter,FLuc modulator,NPC1 prom act,SMN2 splice enh,ELG1 genotoxic,Rab9 prom act
Cc1c(C(=O)N/N=C/c2ccc(O)c(Br)c2)sc(N)c1C#N,-2%,13µM*,-4%,?,?,-6%
CSc1nsc(/C=C/Nc2ccc(O)cc2C)c1C#N,-2%,12µM*,-1%,-4%,-2%,5%
CCOC(=O)C1(Cc2cccc(OC)c2)CCCN(C(=O)c2cc(C)on2)C1 (centres undefined),/,12µM*,?,/,?,3.2µM*
Cc1ccc2nc(SCC(=O)N3CCN(C(=O)c4ccco4)CC3)[nH]c2c1,2%,-5%,0%,11%,0%,2%
CCN(CC)c1ccc2cc(C(N)=O)c(=N)oc2c1,-1%,24µM*,3%,17%,?,12%
CN(C(=O)c1ccc2c(Cl)c3c(nc2c1)CCC3)c1ccccc1F,/,?,/,-5%,/,/
Cc1ccc(-n2ncc3c(N4CCCCC4)ncnc32)cc1Cl,/,0.13µM*,/,/,/,/
C/C=C\C=C\C(=O)N1CC2(CC(c3cccc(NC(=O)COc4ccc(Cl)cc4)c3)=NO2)C[C@H]1C(N)=O (some centres undefined),/,9.5µM*,-2%,/,-4%,-3%
CCCCS(=O)(=O)N1C2=NC(C(=O)OC)=C(C(=O)OC)[C@@H]3N(C)c4ccccc4[C@]23C[C@H]1C(=O)OC,-5%[7.66 µM],/,/,-11%[9.22 µM],/,/
CCN1CCN(c2cc3c(cc2F)c(=O)c(S(=O)(=O)c2cc(C)cc(C)c2)cn3CC)CC1,/,0%,/,/,/,/
COc1ccc(N=Nc2nc3ccc(Br)cc3n2C)cc1,?,0.38µM*,2.8µM*,?,13%,2.5µM*
COc1cc(OC)c(OC)cc1CNc1sc2c(c1C(=O)Nc1ccccc1OC)CCC2,/,5%,/,/,/,/
COc1ccc(NC(=O)c2ccc3c(c2)C(=O)N(CC2CCCO2)C3=O)cc1 (centres undefined),/,?,-7%,/,-1%,-5%
Cc1nc(-c2ccc3c(c2)CCC(=O)N3)cs1,/,17µM*,?,/,?,?
Cc1ccsc1C(=O)NCCC(c1ccccc1)c1ccccc1,1%,-1%,1%,-11%,0%,-6%
CCN1CCN(C(=O)c2nn(-c3ccc(C)cc3)c(=O)c3c2c2ccccc2n3C)CC1,0%,4%,6%,25µM*,7%,1%
COc1ccc(C(=O)O)cc1NC(=S)NC(=O)/C=C/c1ccc(C(C)C)cc1,/,11µM*,2%,/,0%,-3%
CCOc1cc2sc(N3CCC(C(=O)Nc4ccc(C(C)C)cc4)CC3)nc2cc1Br,/,21µM*,/,14µM*,/,/
N=C1S/C(=C\c2ccc(-c3cccc(Cl)c3)o2)C(=O)N1c1nccs1,0%,-6%,-14%,-57%,14%,-5%
CCN(CC)S(=O)(=O)c1ccc(C(=O)Nc2ccc3c(c2)OCCO3)cc1,-2%,?,9%,-3%,2%,5%
